# Measured values as given in PubChem BioAssay AID504546 (Broad Institute, 2011).
# Records with an inconclusive call do not appear. Calls of active or inactive are those of the source.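 Rule for the calls: active = every repeat run fits a falling-signal curve with half-maximal potency within ten times top tested dose; inconclusive = runs disagree, or flat moderate drop, or poor fit; inactive = every run inactive, including signal moving upward.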
# Assay: inhibition of ADP-Glo detection reagents, dose response, artefact control for CDK5 inhibitor project, biochemical, luminescence, cherry-picked samples, set 2 (AID 504546)
row,Compound,outcome
1,Clc1cncc(Cl)c1N/N=C/c1ccccc1,inactive
2,CCc1c(Nc2ccccc2Cl)nc(N)[nH]c1=O,inactive
3,COc1ccccc1C(=O)N1CCN(c2ccccn2)CC1,inactive
4,C=CC(=O)Nc1ccc(Nc2nc(NC3CCC(N(C)C)CC3)nc3c2ncn3C(C)C)cc1 (stereo not given),inactive
5,Cc1cc(C)c2nc(C(F)(F)F)c(C#N)c(N)c2c1,inactive
6,Nc1cc2c(cc1[N+](=O)[O-])-c1ccccc1C2=NO,inactive
7,COc1ccc2nc3c(cc2c1)c(NC(=O)CC(C)C)nn3CC(C)C,inactive
8,O=C(c1ccc2c(c1)OCCO2)N1CCN(c2ccccn2)CC1,inactive
9,COc1ccc(C(=O)c2sc(NC(C)C)nc2N)cc1OC,inactive
10,COc1ccc(C(=O)N2CCN(c3ccccn3)CC2)cc1,inactive
11,COc1ccc2nc(C(F)(F)C(F)(F)F)c(C#N)c(N)c2c1,inactive
12,O=c1c(O)c(-c2ccc(O)c(O)c2)oc2cc(O)ccc12,inactive
13,Oc1cc2c(cc1O)C1c3ccc(O)c(O)c3OCC1(O)C2 (stereo not given),inactive
14,Nc1ccc2c(c1)C(=NO)c1ccccc1-2,inactive
15,COc1ccc(Nc2nccc(-c3ccc(C#N)cc3)n2)cc1,inactive
16,Nc1nc(Nc2cccc(F)c2)nc(NCCO)c1[N+](=O)[O-],inactive
17,O=[N+]([O-])c1ccc2c(c1)/C(=N\O)c1ccccc1-2,inactive
18,Cc1nc(Nc2ccccc2)sc1C(=O)c1ccc(F)cc1,inactive
19,Nc1nc(Nc2ccccc2F)sc1C(=O)c1ccccc1,inactive
20,CC(C)C[C@H](CO)Nc1nc(Nc2cccc(Cl)c2)c2ncn(C(C)C)c2n1,inactive
